# Test results: PubChem BioAssay (Tox21)
# Values without a mark were called inactive. Records with an inconclusive call do not appear. Where a call stands in place of a potency, no number is given. Active and inactive are the calls of the source. Unless noted, the call rests on the fitted dose curve; in most records, active means well fitted curve in the direction sought with a large enough effect in the repeat runs; inconclusive means weak or mixed curves; inactive means no such curve, though single readings can be large; an effect the other way counts as inactive or inconclusive.
# Legend:
# [1] = qHTS assay to test for compound auto fluorescence at 535 nm (green) in HEK293 cells (AID 720680)
# [2] = qHTS assay to test for compound auto fluorescence at 460 nm (blue) in HEK293 cell free culture (AID 720681)
# Method in brief: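 Compounds were added to cell-free DMEM with 10% FBS and fluorescence read directly. The blue channel used 405 nm excitation and 460 nm emission, with triamterene as the reference fluorophore.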
# [3] = qHTS assay to test for compound auto fluorescence at 535 nm (green) in HEK293 cell free culture (AID 720682)
# Method in brief: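 Measurement is a direct plate read of green fluorescence (485 nm in, 535 nm out) after compound addition to serum-supplemented DMEM lacking cells, with fluorescein used to express intensities.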
# [4] = qHTS assay to test for compound auto fluorescence at 590 nm (red) in HEK293 cell free culture (AID 720683)
# Method in brief: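 Cell-free wells of DMEM with 10% FBS received compound, and intrinsic fluorescence was read at excitation/emission 540/590 nm. Values expressed as equivalence to Rose Bengal sodium.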
# [5] = qHTS assay to test for compound auto fluorescence at 590 nm (red) in HepG2 cell free culture (AID 720684)
# Method in brief: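 Auto fluorescence equivalency versus Rose Bengal sodium, red channel Ex/Em 540/590 nm; compounds in cell-free MEM/10% FBS; DMSO vehicle control.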
# [6] = qHTS assay to test for compound auto fluorescence at 460 nm (blue) in HepG2 cell free culture (AID 720685)
# Method in brief: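 Cell-free plates of MEM plus 10% FBS received 23 nL compound or DMSO vehicle; blue-channel (405/460 nm) intensity scored against triamterene as reference fluorophore.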
# [7] = qHTS assay to test for compound auto fluorescence at 535 nm (green) in HepG2 cell free culture (AID 720686)
# [8] = qHTS assay to test for compound auto fluorescence at 460 nm (blue) in HepG2 cells (AID 720687)
# Method in brief: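 HepG2 cells in MEM with 10% FBS, attached overnight at 37 C, were exposed to compound or DMSO for 1 hr at 37 C, 5% CO2. Blue fluorescence was read at 405/460 nm, with triamterene as reference fluorophore.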
# [9] = molecular target: Glucocorticoid receptor (Homo sapiens) (UniProt P04150); experiment: qHTS assay to identify small molecule agonists of the glucocorticoid receptor (GR) signaling pathway (AID 720691; active means well fitted activation curve with a large enough effect in the signal ratio in the repeat runs, not every such curve was filed as active; the % refers to the signal ratio)
# Method in brief: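 Cells: GR-bla HeLa, endogenous GR with stably integrated GRE-beta-lactamase reporter. Treatment 18 h, 37 C, compounds delivered in DMSO. Detection via LiveBLAzer B/G FRET substrate, 2 h RT, fluorescence intensity.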
# [10] = molecular target: Glucocorticoid receptor (Homo sapiens) (UniProt P04150); experiment: qHTS assay to identify small molecule antagonists of the glucocorticoid receptor (GR) signaling pathway (AID 720692; active means well fitted inhibition curve with a large enough effect in the signal ratio in the repeat runs, not every such curve was filed as active; the % refers to the signal ratio)
# Method in brief: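 Quantitative HTS in antagonist format: HeLa cells expressing endogenous GR and a stably integrated GRE-bla reporter, stimulated with 5 nM dexamethasone (final) alongside test compounds for 18 h.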
# [11] = qHTS assay to identify small molecule antagonists of the glucocorticoid receptor (GR) signaling pathway - cell viability counter screen (AID 720693); further: nearly all actives have a fitted effect of over 55% in size
# [12] = qHTS assay for identifying genotoxic compounds that show differential cytotoxicity against isogenic chicken DT40 cell lines with known DNA damage response pathways - wild type cell line (AID 743012); further: nearly all actives have a fitted effect of over 60% in size; further: potency means the concentration at half of the fitted maximal effect
# Method in brief: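 Luminescent ATP viability signal (CellTiter-Glo, 30 min RT) recorded after wild type DT40 cells were incubated with compounds for 40 h at 37 C/5% CO2.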
# [13] = qHTS assay for identifying genotoxic compounds that show differential cytotoxicity against isogenic chicken DT40 cell lines with known DNA damage response pathways - Rad54/Ku70 mutant cell line (AID 743015); further: nearly all actives have a fitted effect of over 60% in size; further: potency means the concentration at half of the fitted maximal effect
# [14] = qHTS assay to identify small molecule antagonists of the androgen receptor (AR) signaling pathway - cell viability counter screen (AID 743033; further: nearly all actives have a fitted effect of over 45% in size)
# [15] = qHTS assay to identify small molecule antagonists of the androgen receptor (AR) signaling pathway using the MDA cell line - cell viability counter screen (AID 743041; further: nearly all actives have a fitted effect of over 45% in size)
# Method in brief: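 Compound exposure lasted 16 h at 37C in MDA-kb2 AR-luc cells stimulated with R1881. Protease-based CellTiter-Fluor reagent was applied for the final 30 min and fluorescence measured.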
# [16] = molecular target: Androgen receptor (Homo sapiens) (UniProt P10275); experiment: qHTS assay to identify small molecule agonists of the androgen receptor (AR) signaling pathway (AID 743036; active means well fitted activation curve with a large enough effect in the signal ratio in the repeat runs, with a control signal flat, not every such curve was filed as active; the % refers to the signal ratio)
# Method in brief: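 Beta-lactamase under UAS control, stably integrated in HEK293 GripTite cells, reports receptor activation. After 16 h compound treatment, cells received FRET substrate for 2 h at room temperature before fluorescence reading.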
# [17] = molecular target: Androgen receptor (Homo sapiens) (UniProt P10275); experiment: qHTS assay to identify small molecule agonists of the androgen receptor (AR) signaling pathway using the MDA cell line (AID 743040; further: nearly all actives have a fitted effect of over 20% in size)
# Method in brief: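 Testing was done with the MDA-kb2 AR-luc line, a human breast carcinoma stably transfected with MMTV-luciferase containing AR and GR response elements. Cells were exposed 16 h at 37C before ONE-Glo luminescence detection.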
# [18] = molecular target: Androgen receptor (Homo sapiens) (UniProt P10275); experiment: qHTS assay to identify small molecule antagonists of the androgen receptor (AR) signaling pathway using the MDA cell line (AID 743042; further: nearly all actives have a fitted effect of over 55% in size)
# Method in brief: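 MDA-kb2 breast carcinoma cells carrying MMTV-luciferase (AR/GR responsive) were co-treated with compounds and the agonist R1881 for 16 h at 37C. Inhibition read as ONE-Glo luminescence; CellTiter-Fluor fluorescence measured in parallel for cytotoxicity.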
# [19] = qHTS assay for identifying genotoxic compounds that show differential cytotoxicity against isogenic chicken DT40 cell lines with known DNA damage response pathways - Rev3 mutant cell line (AID 743014); further: nearly all actives have a fitted effect of over 55% in size
# [20] = molecular target: Androgen receptor (Homo sapiens) (UniProt P10275); experiment: qHTS assay to identify small molecule antagonists of the androgen receptor (AR) signaling pathway (AID 743035; active means well fitted inhibition curve with a large enough effect in the signal ratio in the repeat runs, not every such curve was filed as active; the % refers to the signal ratio)
# Method in brief: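 Quantitative HTS of the Tox21 10K library used HEK293 AR-UAS-bla cells stimulated with R1881 alongside compound for 16 h at 37C, followed by beta-lactamase FRET detection (LiveBLAzer B/G, 2 h, RT).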
# Sequence of Glucocorticoid receptor (Homo sapiens) (P04150 whole entry, looked up): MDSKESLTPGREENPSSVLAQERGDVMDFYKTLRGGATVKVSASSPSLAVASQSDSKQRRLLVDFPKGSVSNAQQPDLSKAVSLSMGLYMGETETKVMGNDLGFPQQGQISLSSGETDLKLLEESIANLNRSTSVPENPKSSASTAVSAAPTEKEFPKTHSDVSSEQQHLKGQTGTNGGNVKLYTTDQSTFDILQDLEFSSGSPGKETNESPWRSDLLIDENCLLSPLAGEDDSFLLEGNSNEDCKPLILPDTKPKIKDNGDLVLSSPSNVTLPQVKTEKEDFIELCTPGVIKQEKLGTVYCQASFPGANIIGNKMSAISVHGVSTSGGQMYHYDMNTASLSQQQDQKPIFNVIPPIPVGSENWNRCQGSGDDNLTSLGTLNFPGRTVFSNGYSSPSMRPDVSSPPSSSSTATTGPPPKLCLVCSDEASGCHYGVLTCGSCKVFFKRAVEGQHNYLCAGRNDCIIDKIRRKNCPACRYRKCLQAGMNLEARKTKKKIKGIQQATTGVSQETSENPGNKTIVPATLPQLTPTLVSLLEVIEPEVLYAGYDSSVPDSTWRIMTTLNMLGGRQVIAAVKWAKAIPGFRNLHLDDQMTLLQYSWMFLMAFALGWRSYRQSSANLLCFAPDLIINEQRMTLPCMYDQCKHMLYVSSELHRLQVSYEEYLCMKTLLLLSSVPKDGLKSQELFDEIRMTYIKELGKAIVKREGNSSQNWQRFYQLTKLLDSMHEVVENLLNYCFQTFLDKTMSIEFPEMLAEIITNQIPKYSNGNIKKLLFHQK
# Sequence of Androgen receptor (Homo sapiens) (P10275 whole entry, looked up): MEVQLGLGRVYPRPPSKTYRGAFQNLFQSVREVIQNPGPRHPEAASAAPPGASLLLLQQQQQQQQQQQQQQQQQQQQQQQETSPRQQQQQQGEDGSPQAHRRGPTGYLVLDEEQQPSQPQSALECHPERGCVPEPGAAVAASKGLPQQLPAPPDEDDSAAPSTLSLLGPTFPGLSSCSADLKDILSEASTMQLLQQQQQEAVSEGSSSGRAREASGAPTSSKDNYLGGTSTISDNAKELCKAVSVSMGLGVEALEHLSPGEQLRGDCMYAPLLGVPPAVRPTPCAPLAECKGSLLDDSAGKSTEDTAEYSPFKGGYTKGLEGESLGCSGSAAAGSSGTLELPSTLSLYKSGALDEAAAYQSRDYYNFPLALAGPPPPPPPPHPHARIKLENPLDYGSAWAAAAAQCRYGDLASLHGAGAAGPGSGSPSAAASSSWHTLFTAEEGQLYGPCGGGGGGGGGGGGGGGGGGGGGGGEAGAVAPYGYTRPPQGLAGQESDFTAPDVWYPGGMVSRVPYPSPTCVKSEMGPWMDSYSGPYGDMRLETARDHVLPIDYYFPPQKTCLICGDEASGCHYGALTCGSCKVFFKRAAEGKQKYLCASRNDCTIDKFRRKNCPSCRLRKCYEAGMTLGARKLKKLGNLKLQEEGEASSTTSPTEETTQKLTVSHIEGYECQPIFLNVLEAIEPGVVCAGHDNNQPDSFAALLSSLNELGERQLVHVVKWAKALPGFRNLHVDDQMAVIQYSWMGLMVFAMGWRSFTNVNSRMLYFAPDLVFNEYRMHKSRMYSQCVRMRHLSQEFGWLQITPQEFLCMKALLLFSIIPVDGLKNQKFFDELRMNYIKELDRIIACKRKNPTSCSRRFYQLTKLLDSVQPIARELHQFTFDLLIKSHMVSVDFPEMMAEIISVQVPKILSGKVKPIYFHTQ
compound,measurement,setting,value
CCCCOCCCC,outcome,[1],inactive
same,outcome,[2],inactive
same,outcome,[3],inactive
same,outcome,[4],inactive
same,outcome,[5],inactive
same,outcome,[6],inactive
same,outcome,[7],inactive
same,outcome,[8],inactive
same,Potency,[9],inactive
same,outcome,[10],inactive
same,outcome,[11],inactive
same,Potency,[12],inactive
same,Potency,[13],inactive
same,outcome,[14],inactive
same,outcome,[15],inactive
CC(C)OC(=O)C(C(=O)OC(C)C)=C1SC=CS1,outcome,[1],inactive
same,outcome,[2],inactive
same,outcome,[3],inactive
same,outcome,[4],inactive
same,outcome,[5],inactive
same,outcome,[6],inactive
same,outcome,[7],inactive
same,outcome,[8],inactive
same,Potency,[9],inactive
same,outcome,[10],inactive
same,outcome,[11],inactive
same,Potency,[12],23.7 µM (active)
same,Potency,[13],23.7 µM (active)
same,outcome,[14],inactive
same,outcome,[16],inactive
same,outcome,[17],inactive
same,outcome,[15],inactive
same,outcome,[18],inactive
Cc1ccccc1OCC(=O)O,outcome,[1],inactive
same,outcome,[2],inactive
same,outcome,[3],inactive
same,outcome,[4],inactive
same,outcome,[5],inactive
same,outcome,[6],inactive
same,outcome,[7],inactive
same,outcome,[8],inactive
same,Potency,[9],inactive
same,outcome,[10],inactive
same,outcome,[11],inactive
same,Potency,[12],inactive
same,Potency,[19],inactive
same,Potency,[13],inactive
same,outcome,[14],inactive
same,outcome,[15],inactive
Cc1ccc2cccnc2c1,outcome,[1],inactive
same,outcome,[2],inactive
same,outcome,[3],inactive
same,outcome,[4],inactive
same,outcome,[5],inactive
same,outcome,[6],inactive
same,outcome,[7],inactive
same,outcome,[8],inactive
same,Potency,[9],inactive
same,outcome,[10],inactive
same,outcome,[11],inactive
same,Potency,[19],inactive
same,Potency,[13],inactive
same,outcome,[14],inactive
same,outcome,[20],inactive
same,outcome,[16],inactive
same,outcome,[17],inactive
same,outcome,[15],inactive
same,outcome,[18],inactive
CC(C)C(C)C,outcome,[1],inactive
same,outcome,[2],inactive
same,outcome,[3],inactive
same,outcome,[4],inactive
same,outcome,[5],inactive
same,outcome,[6],inactive
same,outcome,[7],inactive
same,outcome,[8],inactive
same,Potency,[9],inactive
same,outcome,[10],inactive
same,outcome,[11],inactive
same,Potency,[12],inactive
same,Potency,[19],inactive
same,Potency,[13],inactive
same,outcome,[14],inactive
same,outcome,[15],inactive
CCCCNCC,outcome,[1],inactive
same,outcome,[2],inactive
same,outcome,[3],inactive
same,outcome,[4],inactive
same,outcome,[5],inactive
same,outcome,[6],inactive
same,outcome,[7],inactive
same,outcome,[8],inactive
same,Potency,[9],inactive
same,outcome,[10],inactive
same,outcome,[11],inactive
same,Potency,[12],inactive
same,Potency,[19],inactive
same,Potency,[13],inactive
same,outcome,[15],inactive
O=C(O)CCC(=O)Nc1ccc(S(=O)(=O)Nc2nccs2)cc1,"fluorescence, % of fluorescein",[1],0.032% [at 18.6 µM]
same,"fluorescence, % of fluorescent control",[2],-0.0604% [at 18.6 µM]
same,activity change,[3],0.0309% [at 18.6 µM]
same,"fluorescence, % of fluorescent control",[4],0.0244% [at 18.6 µM]
same,"fluorescence, % of Rose Bengal",[5],0.477% [at 18.6 µM]
same,"fluorescence, % of fluorescent control",[6],-0.0059% [at 18.6 µM]
same,"fluorescence, % of fluorescein control",[7],0.022% [at 18.6 µM]
same,"fluorescence, % of fluorescent control",[8],-0.0217% [at 18.6 µM]
same,Potency,[9],inactive
same,outcome,[10],inactive
same,outcome,[11],inactive
same,Potency,[12],inactive
same,Potency,[13],inactive
same,outcome,[14],inactive
same,outcome,[15],inactive
